Data from PubChem BioAssay AID2314 (National Center for Advancing Translational Sciences (NCATS), 2010).
Out of some 300,000 compounds screened, about 37,000 (12%) were called active. No stated cut-off is given here; in the data, active means max response mostly above about 13% (no sharp cut-off); inactive means mostly below about 14%. What follows is part of a selection rich in actives, with near analogues and random picks from the rest.

Assay: Cycloheximide Counterscreen for Small Molecule Inhibitors of Shiga Toxin; further: read at 38.3 µM for the half of the compounds with a filed dose; 0% is about no effect
Conditions: cell reporter, cycloheximide protein synthesis inhibition counterscreen; hits give high values

SMILES	max response
Cc1c(Br)c([N+](=O)[O-])nn1CC(=O)N1CCN(Cc2ccccc2)CC1	14.4% (active)
CCCn1cc(S(=O)(=O)c2ccc(C)cc2)c(=O)c2cc(OCC)ccc21	-2.9% (inactive)
CC(=O)Nc1cccc(C(=O)Nc2nc(C)cs2)c1	27.2% (active)
CCCSc1nc2sc3c(c2c(=O)n1-c1ccc(OC)cc1)CCN(C)C3	0.929% (inactive)
O=C(NCCc1c[nH]c2ccccc12)c1cc2ccccc2oc1=O	52.8% (active)
CCCc1nc(NCc2ccc3c(c2)OCO3)c2nnn(Cc3ccccc3Cl)c2n1	-2.15% (inactive)
Cc1nc(SCC(=O)Nc2cc(C)on2)c2c(C)c(C)sc2n1	-2.36% (inactive)
CC(C)C(=O)Nc1c2c(nn1-c1ccccc1)CSC2	-1.75% (inactive)
NC(N)=Nc1nc2ccc(Br)cc2c(=O)[nH]1	1.64% (inactive)
O=C(Nc1ccc2c(c1)OCCO2)c1ccc(Cl)c(S(=O)(=O)N2CCCCC2)c1	45.3% (active)
CC(=O)Nc1ccc(C(=O)Nc2nc(-c3cc(C)n(Cc4ccccc4)c3C)cs2)cc1	-2.65% (inactive)
Cc1cccc(NC(=S)N2CCC(c3nc4ccccc4s3)CC2)c1	-8.19% (inactive)
Cc1cccc(N(C(=O)Cc2cccs2)C(C(=O)NCc2ccco2)c2ccncc2)c1 (stereo unspecified)	7.8% (inactive)
O=S(=O)(NC1CC1)c1ccc(F)c(F)c1	-2.05% (inactive)
O=C(CN1CCCCCC1)Nc1ccc(Br)cc1[N+](=O)[O-]	-2.43% (inactive)
Cc1ccc(CC2(O)CCN(CCOc3ccc(O)cc3)CC2)cc1	4.37% (inactive)
O=C(CSc1nc2ccccc2c(=O)[nH]1)Nc1nc(-c2ccc(Br)cc2)cs1	3.64% (inactive)
O=C(COC(=O)Cc1ccccc1)Nc1ccc(F)cc1	-1.31% (inactive)
CN(CCN1CCOCC1)Cc1nc(-c2ccc3c(c2)OCO3)no1	8.52% (inactive)
C[C@@H]1C(c2ccc(F)cc2)=NN(c2ccc(Br)cc2)[C@H]1C(=O)N1CCOC1=O	-1.82% (inactive)
CCN(CC(=O)NCc1cccs1)C(=O)c1ccccc1F	-0.418% (inactive)
O=C1C=CC(=O)N1c1ccc(N2CCCCC2)cc1	8% (inactive)
O=C(Nc1ccccc1N1CCCCC1)c1ccc2nccnc2c1	-1.32% (inactive)

SMILES	max response
O=C(Nc1ccc(Br)cn1)C1CCN(S(=O)(=O)c2cccs2)CC1	2.63% (inactive)
C=CCC1(C#N)C(=S)NC(C)=C(C(=O)OCC)C1c1ccccc1 (stereo unspecified)	-1.77% (inactive)
COc1ccc(C(=O)CC(=O)c2ccc(C)cc2)c(O)c1	20% (active)
CSc1nnc(NC(=O)c2nc(S(=O)(=O)Cc3ccc(C)cc3)ncc2Cl)s1	63.3% (active)
COc1ccc(CCNC(=O)CN(C)S(=O)(=O)c2ccc3nc(C)sc3c2)cc1OC	-1.23% (inactive)
Cc1ccc(S(=O)(=O)c2c[nH]c3ccc(Cl)cc3c2=O)cc1	-0.873% (inactive)
O=C(NCc1ccccc1Cl)c1ccc2c(=O)n(CC3CCCO3)c(=S)[nH]c2c1 (stereo unspecified)	-1.12% (inactive)
Cc1nn(CC(=O)N2CCCCC2)c(=O)c2nn(-c3ccccc3)c(C)c12	-0.579% (inactive)
O=C(COC(=O)/C=C/c1cn(-c2ccccc2)nc1-c1cccnc1)Nc1ccc(Cl)cc1Cl	3.3% (inactive)
Cc1ccc(-c2cc(=O)c3ccc(F)cc3[nH]2)cc1	6.8% (active)
CCOC(=O)c1c(C)n(C)c2ccc(OC)c(NS(=O)(=O)CC)c12	3.73% (inactive)
Cn1c(COc2ccc(Cl)cc2)nc2ccccc2c1=O	31.5% (inactive)
COc1ccc2c(c1)CCc1c(C(=O)N3CCc4ccccc4C3)noc1-2	30.1% (active)
CC1CCN(C(=O)CN(c2ccc(Oc3ccccc3)cc2)S(C)(=O)=O)CC1	0.761% (inactive)
COc1ccc(Cl)cc1NC(=O)c1cccc(N2C(=O)C3CC=CCC3C2=O)c1 (stereo unspecified)	-2.41% (inactive)
CN(c1ccccc1)S(=O)(=O)c1cc(C(=O)OCC(=O)N2CCN(C(=O)c3ccco3)CC2)ccc1Cl	-1.38% (inactive)
O=C(O)c1ccc(NS(=O)(=O)c2ccc3c(c2)C(=O)c2cc(S(=O)(=O)Nc4ccc(C(=O)O)cc4)ccc2-3)cc1	12.6% (inactive)
COc1ccc(CNc2nnnn2C)cc1	-1.69% (inactive)
Cc1cc(S(=O)(=O)NCC(C)C)ccc1OCC(=O)NC1CC1	1.55% (inactive)
O=S(=O)(c1cc(Cl)ccc1Cl)N1CCN(Cc2ccco2)CC1	-2.5% (inactive)
COc1ccc(NC(=O)CN2C(=O)COc3ccc(S(=O)(=O)N4CCOCC4)cc32)cc1	-5.3% (inactive)
COc1ccc(N(C)S(=O)(=O)c2ccc3c(c2)CC(C)N3C(=O)C2CC2)c(OC)c1 (stereo unspecified)	3.16% (inactive)
CC(C)(C)c1ccc(/C=C/C(=O)NC2CCS(=O)(=O)C2)cc1 (stereo unspecified)	5.09% (inactive)
